# High-throughput results (PubChem BioAssay)
# A selection: hits, their analogues and other compounds. The true share with any hit is near 19%.
# IL-1B inflam inh: qHTS for Inhibitors of Inflammasome Signaling: IL-1-beta AlphaLISA Primary Screen; THP-1 LPS/ATP IL-1B secretion, AlphaLISA, 16 h; stronger effect = lower value; activity change, % at 57.5 µM; 360,000 tested, 4.7% active; AID 743279, 2014; in the data active = activity change below about -50%; inconclusive = mostly about -30% to -49%; also: % is scaled to controls: 0 for no effect and ±100 for the full control effect
#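 Secreted IL-1B measured by AlphaLISA bead assay after 16 h compound exposure of THP-1 cells; compounds (final up to 57.5 uM) added 1 h before LPS (250 ng/mL) and ATP (1.25 mM) stimulation; lower signal means less secretion.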
# TDP1 cell CPT: qHTS for Inhibitors of human tyrosyl-DNA phosphodiesterase 1 (TDP1): qHTS in cells in presence of CPT | chicken DT40 Tdp1-/-;hTDP1 cells + 20 nM CPT, ATP luminescence, 48 h | Potency, µM (series often up to 46.2 µM), for inactives: at the highest dose activity change, negative = growth inhibition, most hits filed as inhibitors | 420,000 tested, 12% active; also: potency is read from the fitted curve at half-maximal effect; % is scaled to controls: 0 for no effect and ±100 for the full control effect; nearly all actives have a fitted effect of over 55% in size
#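 Cell growth measured by CellTiter-Glo luminescence after a minimum 48 h, 37 C compound exposure with 20 nM CPT in Tdp1-knockout DT40 cells stably expressing hTDP1, seeded 400/well; qHTS titration format.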
# S-ASM inh: Inhibitors of Secretory Acid Sphingomyelinase (S-ASM): qHTS | placental ASM, HMU-PC fluorogenic substrate, 60 min | Potency, µM (doses to about 57.5 µM), for the others: top-dose activity change, negative = inhibition, most hits filed as inhibitors | 340,000 tested, 0.006% active | AID 504937, 2011; also: potency is read from the fitted curve at half-maximal effect
# Target sequence (P17405 47-631 limits assumed): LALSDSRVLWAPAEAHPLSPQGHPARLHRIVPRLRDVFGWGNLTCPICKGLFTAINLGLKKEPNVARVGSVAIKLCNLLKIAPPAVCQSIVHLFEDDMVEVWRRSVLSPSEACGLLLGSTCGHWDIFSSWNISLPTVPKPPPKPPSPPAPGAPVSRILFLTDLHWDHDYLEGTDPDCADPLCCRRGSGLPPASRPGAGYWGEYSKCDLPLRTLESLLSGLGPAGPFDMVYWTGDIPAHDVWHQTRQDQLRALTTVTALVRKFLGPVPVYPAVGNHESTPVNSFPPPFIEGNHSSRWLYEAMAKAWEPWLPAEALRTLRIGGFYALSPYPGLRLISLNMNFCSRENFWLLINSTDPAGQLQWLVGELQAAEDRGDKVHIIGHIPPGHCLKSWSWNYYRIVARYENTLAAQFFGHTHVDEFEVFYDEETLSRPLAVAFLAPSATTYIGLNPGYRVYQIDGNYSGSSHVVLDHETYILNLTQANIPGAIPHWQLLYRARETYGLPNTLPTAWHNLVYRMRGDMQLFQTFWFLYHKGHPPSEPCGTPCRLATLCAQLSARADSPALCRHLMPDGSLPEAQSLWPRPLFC
#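 Steps: dispense placental human ASM, pin compound, wait 10 min at room temperature, add HMU-PC0 substrate at 9 uM final, incubate 60 min at 37 °C, add stop solution raising pH to 10, read fluorescence.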
# TGFb SMAD3 inh: qHTS for Inhibitors of TGF-b; 410,000 tested, 1.2% active; Potency, µM (highest dose often 46.1 µM), for the others: at the top dose activity, negative = inhibition, usual class: inhibitors; AID 588855, 2011; HepG2 CAGA-GFP TGF-b/SMAD3 reporter, GFP fluorescence, 18 h; TGF-beta stimulated, 500 pg/mL final; also: potency is read from the fitted curve at half-maximal effect; % is scaled to controls: 0 for no effect and ±100 for the full control effect; nearly all actives have a fitted effect of over 65% in size
#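 Using HEPG2 CAGA-GFP reporter cells at 1000 cells/well, we pinned test compounds, stimulated with recombinant TGF-beta (500 pg/mL final) and measured total well GFP after 18 h.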
# HepG2 viability: qHTS for Inhibitors of TGF-b: Cytotox Counterscreen; 410,000 tested, 0.76% active; Potency, µM (highest dose often 46.1 µM), for the others: at the highest dose activity change, negative = cytotoxicity, usual class: cytotoxic; AID 588856, 2011; HepG2 CAGA-GFP viability, ATP luminescence, 18 h; also: potency is read from the fitted curve at half-maximal effect
#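 CellTiter-Glo luminescence gave cytotoxicity after 18 hours at 37 degrees C. The cells were HepG2 CAGA-GFP in 1% FBS DMEM, stimulated with 500 pg/mL TGF-beta after compound addition. %Activity was normalised to no-cell wells (complete cell-killing) and DMSO (no toxicity), and curves were fitted and classified.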
# DT40 TDP1 no CPT: qHTS for Inhibitors of human tyrosyl-DNA phosphodiesterase 1 (TDP1): qHTS in cells in absence of CPT; DT40 Tdp1-/- hTDP1 cells, no CPT, ATP luminescence, 48 h; Potency, µM (top dose mostly 46.2 µM), without a hit: top-dose activity change, negative = growth inhibition, usual class: inhibitors; 420,000 tested, 15% active; also: potency is read from the fitted curve at half-maximal effect; % is scaled to controls: 0 for no effect and ±100 for the full control effect; nearly all actives have a fitted effect of over 55% in size
#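 DT40 Tdp1-/-;hTDP1 cells, no CPT (DMSO vehicle only), 400 cells/well; compounds pin-transferred; ≥48 hr, 37 °C; CellTiter-Glo 30 min RT dark, luminescence read.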
# An asterisk follows results filed as active; u = inconclusive; x = not tested or not shown; ! = not confirmed by another sample; [ ] = dose if it differs, or a comment. Unless noted, calls follow the shape of the dose curve; as a rule, active = well fitted curve in the direction sought with a large enough effect; inconclusive = small, poorly fitted or top-dose-only effect, or another doubt; inactive = no such curve, though single readings can be large; an effect the other way counts as inactive or inconclusive.
SMILES,IL-1B inflam inh,TDP1 cell CPT,S-ASM inh,TGFb SMAD3 inh,HepG2 viability,DT40 TDP1 no CPT
C/C(CC(=O)Nc1ccc(OCc2ccccc2)cc1)=N\NC(=O)C(=O)Nc1cccc(C)c1,u,u,-3.2%,u,-45.8%,9.2µM*
COc1ccc(C(=O)N2c3ccccc3C(C)(c3ccc(Cl)cc3)CC2(C)C)cc1 (stereo unspecified),x,u,x,u,-2.8%,16.4µM*
Cn1c(CN2CCCC2)nc2cc(NC(=O)COc3ccc(Cl)cc3)ccc21,-68.1*,u,-2.9%,u,-28.6%,u
COc1ccc(-c2nc(CN3CCN(c4ncnc5ccccc45)CC3)c(C)o2)c(OC)c1,u,8.2µM*,-2.4%,u,-62.3%,5.8µM*
Cc1ccc(OCC(=O)OCc2cc(=O)n3nc(C4CCCCC4)sc3n2)cc1,x,-13.2%,x,-3.7%,1.7%,-16.1%
O=C(OCc1nnc(-c2ccc(Br)cc2)o1)c1ccco1,11.9,0.7%,-2.1%,u,0.7%,0.0%
O=C(CCN1C(=O)[C@@H]2Cc3ccccc3CN2C1=O)Nc1cccc(F)c1,-17.4,-22.4%,3.9%,0.4%,1.8%,4.8%
C/C=C/c1ccc(OCC(O)CN2CCCCC2CC)c(OC)c1 (stereo unspecified),-10.4,11.1%,1.8%,13.7%,4.6%,-28.1%
COc1ccc(S(=O)(=O)Nc2ccc3c(c2)C(=O)N([C@H](C)CO)C[C@H](C)[C@@H](CN(C)S(=O)(=O)c2ccccc2)O3)cc1,-14.1,20.6µM*,-9.0%,-15.0%,-14.4%,u
COc1ccc(S(=O)(=O)NCCSc2nnnn2-c2ccccc2)cc1OC,x,16.4µM*,x,-10.0%,3.8%,23.1µM*
O=Cc1c(SCCO)nc2ccccn2c1=O,-3.8,2.3%,41.9%,-3.1%,2.5%,18.9%
CSCCC(C(=O)NC(C)(C)C)n1c(-c2ccc3c(c2)OCO3)nc2ccccc21 (stereo unspecified),11.2,23.1µM*,x,x,x,20.6µM*
O=C(NC1CCCC1)C(C1CC1)n1c(-c2ccncc2)nc2ccccc21 (stereo unspecified),12.2,-5.6%,x,x,x,2.0%
CCNC(=O)c1cc2c(c(-c3cccc(-c4ccccc4F)c3)n1)[C@H](CCO)N(C(=O)CC)C2,37.7,7.31µM*,x,x,x,5.8µM*
CCN(c1ccccc1)S(=O)(=O)c1nnc(NC(=O)C(C)(C)C)s1,-5.1,-36.7%,1.8%,-1.9%,-16.6%,18.0%
O=C(Nc1nc2ccccc2[nH]1)c1ccc(Br)o1,15.0,u,1.2%,0.0%,0.4%,14.6µM*
COc1ccc(-c2ccc3c(c2)S(=O)(=O)c2cccc(C(=O)N4CCN(c5ccccn5)CC4)c2C3=O)cc1OC,9.6,18.4µM*,x,20.0%,2.6%,14.6µM*
COc1ccc(C2=NOC(Cn3nc(C(=O)NCc4ccccc4OC)cc3-c3ccccc3)C2)cc1 (stereo unspecified),3.2,23.1µM*,-9.4%,-14.8%,-30.2%,20.6µM*
Cc1ccc2cc(C(c3nnnn3Cc3ccccc3)N3CCN(c4ccccc4)CC3)c(=O)[nH]c2c1 (stereo unspecified),-21.4,13µM*,-7.8%,u,10.0%,u
CN(C)S(=O)(=O)c1ccc(S(=O)(=O)N(Cc2ccco2)Cc2ccccc2Cl)cc1,9.2,20.6µM*,-2.1%,-5.5%,-21.0%,16.4µM*
COc1ccccc1C(=O)Nn1c(C2CCC2)nc2ccccc2c1=O,9.0,13µM*,-1.0%,-4.2%,-10.5%,u
COc1ccc(C2CC(=O)c3cnc(NC(=O)c4ccccc4)nc3C2)c(OC)c1 (stereo unspecified),0.0,6.51µM*,-3.0%,u,-21.7%,7.31µM*
Cc1ccc(NCc2cc3cc4c(cc3n(CC(=O)Nc3ccc(C)cc3)c2=O)OCCO4)cc1,x,7.31µM*,x,-8.7%,-12.3%,8.2µM*
Cc1oc(-c2cccc(Cl)c2)nc1CN1CCCC(C(=O)NCc2ccc(Cl)cc2)C1 (stereo unspecified),x,8.2µM*,x,u,-6.6%,7.31µM*
COc1ccc(-c2nc3ccccc3s2)cc1NC(=O)c1cccc([N+](=O)[O-])c1C,x,-13.7%,x,23.2%,3.0%,-10.8%
SMILES,IL-1B inflam inh,TDP1 cell CPT,S-ASM inh,TGFb SMAD3 inh,HepG2 viability,DT40 TDP1 no CPT
CC(=O)Nc1cc(-c2cccc(NS(C)(=O)=O)c2)cn2c(-c3cccc(C(C)=O)c3)cnc12,64.1,16.4µM*,x,9.3%,-22.0%,18.4µM*
Cc1ccccc1OCCSc1nc2ccccc2n1CCC(=O)O,1.3,-1.2%,5.4%,-22.9%,-14.0%,-10.5%
CCN(CC(=O)Nc1ccccc1C(F)(F)F)C(=O)C1CCC1,14.6,-1.5%,x,-14.1%,2.0%,8.8%
O=C(COc1cccc2ccccc12)N1c2ccccc2CCc2ccccc21,u,u,-16.5%,u,-3.5%,18.4µM*
CCc1nc2ccc(C(=O)NCCc3c[nH]c4ccccc34)cn2c1N(C=O)CCC(C)C,u,20.6µM*,x,7.0%,-23.1%,16.4µM*
CCN(CC(=O)Nc1c(F)cccc1F)C(=O)c1ccc(S(=O)(=O)NCc2ccco2)cc1,9.7,u,4.3%,u,-3.9%,u
COc1ccc(NC(=O)c2c(C)oc3ccc(O)c(CN4CCCC(C)C4)c23)cc1 (stereo unspecified),x,25.9µM*,x,u,-37.3%,u
CC(=O)NC(c1cc(F)c2cccnc2c1O)C1CC1 (stereo unspecified),x,x,7.9%,u,-44.3%,x
CC(C)(C)c1ccc(C(=O)Nc2ccc(C=C(C#N)C#N)cc2)cc1,-7.0,16.4µM*,-0.5%,6.6%,0.4%,11.6µM*
O=C(NCCc1ccccc1)C1CCCN(C(=O)Nc2ccc(F)cc2)C1 (stereo unspecified),-2.6,6.51µM*,-1.4%,-16.5%,-14.5%,6.51µM*
Cc1ccc(NC(=O)C(C)OC(=O)Cn2cnc3ccccc3c2=O)cc1 (stereo unspecified),0.1,-9.4%,-0.8%,-0.8%,-4.3%,-8.8%
Cc1cccc(C(=O)Nc2ccccc2C(=O)OCc2c(C)noc2C)c1,-57.2*,-15.7%,6.3%,5.0%,4.3%,u
O=C(Cc1ccc(F)cc1)N1CCC(c2nc3c(nnn3Cc3ccc(Cl)cc3)c(=O)[nH]2)CC1,x,u,x,u,-43.8%,u
Cc1cc(=O)c2ccccc2n1Cc1ccccc1,-50.4*,u,4.9%,u,-21.8%,16.4µM*
O=C(NCC(F)(F)F)c1cc2c(c(-c3cccc(-c4ccccc4F)c3)n1)[C@H](CCO)N(C(=O)CC1CC1)C2,-23.5,16.4µM*,x,x,x,20.6µM*
CN(Cc1ccco1)Cc1cc(-c2ccnc3cc(Cl)ccc23)ccc1O,x,-20.9%[9.04 µM],x,x,x,u
